From PubChem
aSyn UTR act: Activators via SNCA 5'UTR binding, MLPCN. alpha-synuclein 5'UTR reporter, activators screen. activity score, % (tested at 7.5 µM), hits read low. 300,000 tested, 7.1% active; in the data active means activity score below about -60%
* marks the source's active call; other numbers are inactive results. Only a selection was taken, and hits are over-represented in it overall.

SMILES	aSyn UTR act
COc1cc(Cl)ccc1OCc1cc(C(=O)NC(C)Cc2cnccn2)no1 (stereo not given)	-145*
O=C(NCCc1ccccc1Cl)c1ccc2nc3ccccc3c(=O)n2c1	-100*
Clc1ccc(OCCCN2CCCCC2)c(Br)c1	-88*
CNc1nc(-c2ccc3c(c2)CCN3C(=O)c2ccccc2F)cs1	-90*
CCNc1nc(N)c(C(=O)c2ccc(Cl)s2)s1	-188*
CNc1oc(/C=C/c2ccccc2)nc1C#N	-275*
COc1cc(-c2nc3ccccc3s2)ccc1O	-222*
Cc1ncsc1C(=O)Nc1nc2c(s1)CCCC2	-159*
Cc1ccc(C)c(OCC(=O)Nc2cc(C)on2)c1	-80*
Cc1[nH]n(C(N)=S)c(=O)c1N=Nc1ccc2ccccc2c1	-147*
CCOc1ccc(-c2nc(CCl)cs2)cc1OC	-104*
Cc1ccc(CSc2nnc(-c3ccco3)o2)cc1	-154*
Cc1ccc(-c2cn3cccc(C)c3n2)cc1	-75*
O=C(COc1ccc2c(c1)OCO2)Nc1ccc(Cl)cn1	-142*
CCOc1ccc(NC(=S)NCc2nc3ccccc3[nH]2)cc1	-69*
COc1ccc(-c2nnc(SC(C)C(=O)Nc3cccc(Cl)c3)o2)cc1 (stereo not given)	-160*
O=C(NCCSc1ccccc1)c1ccc(Br)cc1	-67*
O=C(N/N=C/c1ccc2c(c1)OCO2)c1cccs1	-135*
C=CCNC(=O)COc1ccc(Br)cc1Cl	-103*
CCN(CC)C(NC(=O)c1ccccc1)C(=O)c1ccccc1 (stereo not given)	-69*
O=[N+]([O-])c1ccccc1/C=N/OCc1ccccc1	-167*
COc1ccc(C(=O)/C(C#N)=N/Nc2ccc([N+](=O)[O-])cc2)cc1	102
CSc1ccccc1C(=O)Nc1nc2ccccc2[nH]1	-133*
O=C1/C(=C/c2ccco2)CCc2ccccc21	-140*
Cc1ccccc1-c1noc(-c2ccc(Cl)cc2)n1	-192*
SMILES	aSyn UTR act
c1ccc(Cn2ccc(-c3cnc(-c4ccccc4)s3)n2)cc1	-106*
N/C(=N\OC(=O)c1ccc2c(c1)OCO2)c1cccc(Br)c1	-146*
O=C(/C=C/c1ccccc1)NCCc1c[nH]c2ccccc12	-111*
O=C(Cc1cccs1)N/N=C/C=C/c1ccccc1	-70*
Nc1c2c(nc3sc4c(c13)CCCC4)-c1ccccc1CC2	-75*
CC(=O)Nc1cccc(-c2csc(Nc3ncccn3)n2)c1	-170*
O=C(Nc1ccc(F)cc1F)Nc1ccc(F)cc1F	-87*
Cc1cc(C(=O)COC(=O)c2ccc(O)cc2)c(C)n1-c1ccccc1F	-78*
CCc1ccc(C(=O)Cc2cc3cccc(OC)c3oc2=O)cc1	-105*
O=C(Nc1ccc(NC(=O)c2ccccc2Cl)nc1)c1ccco1	-102*
CC(=O)Cn1nnc2sc(-c3ccccc3)cc2c1=O	-90*
CN(C)c1oc(-c2ccc(OCc3ccccc3)cc2)nc1C#N	-109*
CCOC(=O)c1ccc(NC(=O)c2nn(CC)cc2Br)cc1	-94*
COC(=O)c1c(-c2ccncc2)csc1NC(=O)c1ccoc1C	-120*
c1ccc2c(-c3cn4ccccc4n3)c[nH]c2c1	-281*
CC1CCCN(C(=S)NCCc2ccccc2)C1 (stereo not given)	-102*
c1ccc2c(-n3cccn3)cccc2c1	-83*
COc1cccc(NC(=O)n2nc(N)cc2-c2ccc(Cl)cc2)c1	-69*
COc1cc(/C=N/Nc2ccc(C(=O)O)cc2)cc(OC)c1OC	-148*
CNC(=O)C(=O)Nc1nc(C23CC4CC(CC(C4)C2)C3)cs1	-129*
CN(C)c1ccc(/C=C(\C#N)C(=O)NCc2ccco2)cc1	-102*
c1ccc(OCc2nc(-c3ccccc3)no2)cc1	-202*
CN(C)CCCNc1oc(/C=C/c2ccccc2)nc1C#N	-88*
O=c1[nH]c2ccccc2nc1-c1ccc(Cl)cc1	-72*
O=C(Nc1nccs1)c1ccc(COc2ccc(F)cc2)o1	-97*
SMILES	aSyn UTR act
CCOC(=O)N/N=C/C=C/c1ccccc1[N+](=O)[O-]	-75*
Cc1ccc(OCC(=O)Nc2ccc(F)cc2)cc1C	-74*
Nc1nnc(CC(=O)N/N=C/c2cccc(OCCOc3ccccc3)c2)s1	-120*
c1ccc2oc(SCc3cn4ccccc4n3)nc2c1	-111*
Cc1ccc(C(=O)N/N=C/c2cccc(OC(=O)/C=C/c3ccco3)c2)cn1	-100*
COc1cc(O)sc1C=Nc1ccc(Cl)cc1	-92*
O=C(O)c1ccc(N/N=C/c2ccc(-c3ccccc3)cc2)cc1	-78*
Oc1ccc(-c2csc(-c3cccnc3)n2)c(O)c1	-101*
O=C1C(C=NCc2ccco2)=C(O)c2ccccc21	-141*
CC(=O)Nc1cccc(C(=O)/C=C/c2ccc(Br)cc2)c1	-76*
O=C(Nc1cccc(C(=O)O)c1)/C(=C\c1ccc2c(c1)OCO2)NC(=O)c1ccc(Br)o1	-68*
O=C(NC1CCCCC1)c1ccc2c(c1)OCO2	-93*
CCC(=O)Nc1ccc(NC(=O)c2cccc(OC)c2)nc1	-171*
O=C(CSc1nnc(-c2ccccc2Cl)o1)Nc1ccc2c(c1)OCCO2	-137*
N#Cc1cnc2nc(SCc3ccccc3)nn2c1	-149*
O=C(Nc1cc2c(cc1Cl)OCCCO2)c1ccccc1	-151*
Cc1ccc(C(=O)NC(=S)NCC2CCCO2)cc1Br (stereo not given)	-155*
O=C(Nc1cccs1)Nc1ccc(Br)cc1F	-185*
Fc1ccccc1Cn1nnc(-c2ccc3c(c2)OCO3)n1	-77*
O=C(CC(=O)c1ccccc1)Nc1ccc(Cl)cc1	-174*
S=C(NCCc1ccccc1)NCCc1ccccc1	-215*
Brc1cccc(-c2nc(-c3ccncc3)no2)c1	-100*
COc1ccc(C(=O)Nc2nccs2)cc1[N+](=O)[O-]	-74*
CCOc1ccc2nc(N3CCCC(C(=O)NCCCN4CCCCC4)C3)sc2c1 (stereo not given)	-86*
O=C(Nc1ccc(F)c(Cl)c1)c1ccc2c(=O)n3c(nc2c1)CCCCC3	-166*
SMILES	aSyn UTR act
Cc1ccc(CC(=O)NCc2ccc(Cl)cc2)cc1	-76*
O=C(/C=C/c1ccccc1)Nc1cccnc1Cl	-84*
CSCc1ccc(C(=O)NCCSc2ccc(Br)cc2)cc1	-96*
CC(C)COc1ccc(-c2cc(C(=O)NN)[nH]n2)cc1	-83*
Nc1nc2ccc(C(=O)Nc3ccccc3)cc2s1	-129*
CC(=O)c1sc(NC(=O)c2cccc(C)c2)nc1C	-131*
CCOc1ccc(/C=C/C(=O)c2ccccc2)cc1	-179*
O=C(Nc1nc2ccc(Cl)cc2s1)C1CCCO1 (stereo not given)	-127*
O=c1oc2ccccc2cc1-c1cn2cccnc2n1	-65*
O=C(OCC(=O)N1CCCC1)c1ccccc1O	-85*
Cc1cccc(N=C2NN=C(c3ccc4c(c3)OCCO4)CS2)c1	-140*
